Compound activity (PubChem)
Hits are enriched below; roughly 0.43% of the tested compounds scored in any of these assays.
GAA glycogen: alters human alpha-glucosidase cleavage of glycogen. P10253. recombinant GAA, glycogen substrate, Amplex Red glucose oxidase fluorescence. Potency, µM (highest dose often 76.4 µM), for the others: at the highest dose activity change, negative = inhibition, hits mostly inhibitors. 0.38% of 300,000 active;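 also: potency is read from the fitted curve at half-maximal effect; 0% = full enzyme reaction and -100% = no-enzyme basal signal; the screen sought inhibitors and activators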
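Natural-substrate format: glycogen cleavage by 4 nM human enzyme, glucose read by Amplex Red coupling (Ex 573, Em 610 nm). Normalized to enzyme and no-enzyme controls.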
N370S GC mod: inhibits or activates N370S mutant glucocerebrosidase; 0.092% of 330,000 active; P04062; Potency, µM (highest dose often 59.4 µM), for the others: at the top dose activity change, negative = inhibition, usual class: inhibitors; N370S GC spleen homogenate, 4MU-glucoside fluorescence;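 also: potency is read from the fitted curve at half-maximal effect; 0% = full enzyme activity and -100% = no enzyme basal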
GAA inhib: alpha-glucosidase (human) inhibition; P10253; purified human GAA, 4-MU-alpha-glucoside fluorescence; Potency, µM (doses to about 76.9 µM), for the others: at the highest dose activity change, negative = inhibition, most hits filed as inhibitors; 0.005% of 200,000 active; AID 1466;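 also: potency is read from the fitted curve at half-maximal effect; plate controls were uninhibited enzyme wells for no effect and no-enzyme background for full effect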
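qHTS format, compound range up to 77 uM. Human lysosomal enzyme at 4 nM, 400 uM 4-MU glucoside substrate, pH 5.0, 20 min room temperature; fluorescence after alkaline stop gives activity normalized to controls.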
GAA spleen mod: inhibitors or activators of human alpha-glucosidase in spleen homogenate; P10253; Potency, µM (titrated, usually from 79.9 µM), inactives show at the highest dose activity change, negative = inhibition, actives largely listed as inhibitors; human spleen homogenate, 4-MU-alpha-glucoside fluorescence; 0.006% of 240,000 active; AID 2112;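 also: potency is read from the fitted curve at half-maximal effect; 0% = enzyme with vehicle and -100% = no enzyme basal signal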
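Human spleen homogenate (1 ug) incubated with compounds and 1 mM 4-methylumbelliferyl-alpha-D-glucopyranoside in pH 5.0 citrate/phosphate buffer, 37 C, 40 min. Stopped at pH 10; 4-MU fluorescence (Ex 365/Em 440 nm); AC50 by Hill fit.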
GLA inh pH 4.5: inhibitors of human alpha-galactosidase A at pH 4.5. 230,000 tested, under 10 active. activity change, negative = inhibition, % at 105 µM. P06280. purified enzyme, 4-MU-alpha-Gal fluorescence, pH 4.5;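 also: 0% = full activity with enzyme and -100% = basal without enzyme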
aGal spleen mod: inhibits or activates alpha-galactosidase in human spleen homogenate. P06280. human spleen homogenate, 4MU-alpha-Gal fluorescence, 40 min. Potency, µM (series often up to 80 µM), for the others: at the highest dose activity change, negative = inhibition, hits mostly inhibitors. 0.008% of 240,000 active. AID 2107;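 also: potency is read from the fitted curve at half-maximal effect; 0% = enzyme with vehicle and -100% = no enzyme basal signal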
Target sequence (P06280 32-429 limits assumed): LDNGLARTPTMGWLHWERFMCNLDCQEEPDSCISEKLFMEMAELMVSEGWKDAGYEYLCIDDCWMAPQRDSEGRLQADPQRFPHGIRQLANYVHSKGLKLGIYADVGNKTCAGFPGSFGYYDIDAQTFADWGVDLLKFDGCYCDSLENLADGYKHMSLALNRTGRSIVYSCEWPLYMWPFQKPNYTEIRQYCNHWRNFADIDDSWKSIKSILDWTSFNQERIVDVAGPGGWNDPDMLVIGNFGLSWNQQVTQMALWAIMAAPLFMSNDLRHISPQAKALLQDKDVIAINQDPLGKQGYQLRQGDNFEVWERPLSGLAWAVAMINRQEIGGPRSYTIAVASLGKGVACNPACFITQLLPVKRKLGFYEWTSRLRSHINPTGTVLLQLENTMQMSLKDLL
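Fluorogenic readout (Ex 365/Em 440 nm) of 4-methylumbelliferone released from 1 mM 4-MU-alpha-galactoside by spleen homogenate, 40 min at 37C, pH 5.0. Data normalized to no-enzyme and enzyme controls; Hill-equation AC50 from compound titrations.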
Numbers without * were called inactive; ? = inconclusive; nt = no result given; ! = a repeat was not active; [ ] = dose if it differs, or a comment. Calls follow the shape of the dose curve; as a rule, active = well fitted curve in the direction sought with a large enough effect; inconclusive = small, poorly fitted or top-dose-only effect, or another doubt; inactive = no such curve, though single readings can be large; an effect the other way counts as inactive or inconclusive.

SMILES	GAA glycogen	N370S GC mod	GAA inhib	GAA spleen mod	GLA inh pH 4.5	aGal spleen mod
Cc1cc(C)nc(NNC2=CC(=[N+]3CCCC3)CCC2)n1	2.2µM*	1%	-1%	4%	1	5%
COc1ccc([C@]23Cc4cc(C#N)ccc4C(O2)C2=C(CC4(CCCCC4)OC2=O)O3)cc1	-3%[15.3 µM]	-5%[12.8 µM]	nt	nt	nt	nt
CCOC(=O)c1c(/N=C/c2ccccc2O)sc2c1CCC2	18µM*	1%	4%	0%	0	4%
COc1cc(CNc2ccc(N3CCN(C(C)=O)CC3)cc2)ccc1OCc1ccc(F)cc1	25µM*	-17%	2%	1%	5	5%
COc1cccc(C(=O)Nc2ccccc2-c2nnc(-c3cccc(OC)c3)o2)c1	-17%[76.3 µM]	nt	nt	nt	nt	nt
O=c1[nH]c(CN2CCN(CCO)CC2)nc2ccccc12	3%	2%	-4%	-13%	6	-7%
Cc1c(N=Cc2ccccn2)c(=O)n(-c2ccccc2)n1C	13µM*	5%	-6%	-12%	3	-4%
N#Cc1c(N)nc(N)nc1Nc1ccc(Br)cc1	-1%	-22%	1%	6%	-1	-3%
C#CCOCCOCCOCCNc1nc(N2CCN(C(=O)CCCCCCCCCCNC(=O)[C@H](CCCN=C(N)N)n3cc(C[C@@H](C)CC)nn3)CC2)nc(N2CCN(C(=O)CCCCCCCCCCNC(=O)[C@@H]([C@H](C)CC)n3cc(CCCCCN)nn3)CC2)n1	nt	5.6µM*	nt	nt	nt	nt
COc1ccc(Br)cc1/C=N/N1C(=O)CSC1=S	5%	-2%	nt	nt	nt	nt
CN1CCN(S(=O)(=O)c2cccc(C(=O)Nc3sc4c(c3-c3nc5ccccc5[nH]3)CCCC4)c2)CC1	-3%	11µM*	-2%	-11%	-1	-12%
CC(=O)c1ccc(NC(=O)COc2ccccc2-c2nc(C(C)C)no2)cc1	-10%[76.3 µM]	nt	nt	nt	nt	nt
Oc1ccc(/C=N/Nc2nccnc2Cl)cc1	11µM*	-18%	-11%	-7%	0	2%
CCc1nnc(N/N=C/c2cc(C)c(C)cc2C)n1N	8.9µM*	-4%	nt	nt	nt	nt
CC/C=C\C/C=C\C/C=C\C/C=C\C/C=C\C/C=C\CCC(=O)NCC(=O)O	nt	-3%	nt	0%	-3	0%
COc1ccc(OCCn2cc(/C(N)=N/O)c3ccccc32)cc1	12µM*	-15%	?	-5%	1	9%
COc1ccc(C(=O)NNC2=CC(=O)CC(C)(C)C2)cc1	?	-5%	-1%	-1%	-3	0%
c1cc(CNc2ccc3c(c2)OCO3)ccn1	32µM*	1%	-3%	-8%	10	4%
C(C#CCCCCCCCCC[n+]1ccccc1)#CCCCCCCCCC[n+]1ccccc1	nt	11µM*	nt	nt	nt	nt
Cc1ccccc1N=C1NC(=O)CC(c2ccccc2)S1 (configuration not stated)	11µM*	-5%	1%	6%	-5	-5%
COc1c(F)c(F)c(C(=O)Nc2ccc(N3CCN(C(C)=O)CC3)c(Cl)c2)c(F)c1F	-1%	11µM*	-3%	-1%	-1	2%
Clc1ccc(-c2nc3cnccn3c2Nc2ccc3c(c2)OCO3)cc1	?	-16%	-1%	1%	-1	8%
Cc1cccc(CN2C(=O)c3ccccc3Sc3ccc(C(=O)NCCN4CCOCC4)cc32)c1	-8%	14µM*	-7%	1%	-16	0%
Cc1ccc(OCCC(=O)N2CCN(c3ccc(O)cc3)CC2)cc1	13µM*	-2%	nt	-10%	-6	0%
COc1ccc(N=Cc2c(O)c3ccccc3n2C(C)=O)cc1	-28%	-1%	nt	-1%	-9	-1%
SMILES	GAA glycogen	N370S GC mod	GAA inhib	GAA spleen mod	GLA inh pH 4.5	aGal spleen mod
CCOC(=O)C1=C(c2ccccc2)NC(N)=NC1c1ccc(OCc2ccc(Cl)cc2)c(OC)c1 (configuration not stated)	-5%	22µM*	nt	2%	-14	-17%
COc1cc(/C=C/c2cc(C(=O)O)c3ccccc3n2)cc(OC)c1O	14µM*	-4%	-5%	-14%	0	-12%
CCOc1ccc(C2CC(=O)Nc3nc(SCc4ccccc4C)[nH]c(=O)c32)cc1OC (configuration not stated)	5%[76.3 µM]	nt	nt	nt	nt	nt
CCOC(=O)C1=C(c2ccccc2)NC(=O)NC1c1cc(Cl)c(O)c(OC)c1 (configuration not stated)	-29%	1%	-3%	-3%	1	6%
COc1cc(CN(C(=O)c2ccccc2)c2ccccn2)cc(OC)c1OC	4%[76.3 µM]	nt	nt	nt	nt	nt
O=[N+]([O-])c1cc(C(F)(F)F)ccc1NCCc1c[nH]c2ccc(O)cc12	9.9µM*	13%	-8%	-6%	-17	1%
CCc1cc(-c2n[nH]c(C)c2-c2nc3ccccc3n2C)c(O)c(CN2CCN(C)CC2)c1O	8.9µM*	-5%	-6%	-5%	2	2%
O=C(Nc1cc(S(=O)(=O)N2CCOCC2)ccc1N1CCCC1)c1cc(=O)[nH]c2ccccc12	?	16%	nt	10µM*	12	-4%
CCC(=O)Nc1cccc(C(=O)N(Cc2ccccc2)Cc2ccccc2)c1	-3%[76.3 µM]	7.1µM*	nt	nt	nt	nt
NC(N)=N/N=C/c1ccc(OCc2ccccc2Cl)cc1	-2%	22µM*	2%	0%	-6	1%
COc1cc(SC)ccc1C(=O)N1CCN(c2ccc(O)cc2)CC1	4µM*	-20%	3%	2%	2	5%
C(=N\Nc1nc2ccccc2[nH]1)/c1ccccc1	?	-27%	-2%	-15%	9	0%
O=C(O)CCC/C=C\CC1C2CCC(O2)C1CNNC(=O)Nc1ccccc1 (configuration not stated)	nt	13%	nt	-1%	-29	7%
CCCn1cc(S(=O)(=O)c2ccc(OC)cc2)c(=O)c2cc(F)c(N3CCCC(C)C3)cc21 (configuration not stated)	-10%[76.3 µM]	nt	nt	nt	nt	nt
COC(=O)CCCCCNc1ccc(C(=O)OC)cc1N	22µM*	-1%	?	3%	-6	7%
O=c1c2sc3ccccc3c2n(Cc2ccccc2F)c(=O)n1CCc1ccccc1	-12%[76.3 µM]	nt	nt	nt	nt	nt
O=C(CN1C(=O)CCC1=O)NNc1ccc2ccccc2c1	11µM*	-16%	6%	5%	6	-9%
CCc1nnc(N/N=C/c2c(C)[nH]c3ccccc23)n1N	7.9µM*	6%	8%	0%	4	6%
CC12C=C(/C=C/c3ccc(Br)cc3)C(C)(C1)C(c1ccc(Br)cc1)CC2=O (configuration not stated)	nt	2%[12.8 µM]	nt	5%[17.4 µM]	nt	-4%[17.5 µM]
Cc1ccc(-n2c(=O)c3ccc(C(=O)NCc4ccco4)cc3n(Cc3ccccc3C#N)c2=O)cc1	32µM*!	-9%	4%	-8%	-4	5%
COc1cc2[nH]c(=O)n(CCCCCC(=O)N3CCN(c4ccc(Cl)cc4)CC3)c(=O)c2cc1OC	17%[76.3 µM]	nt	nt	nt	nt	nt
